This is a sample that favours compounds with a hit; in the whole collection about 14% have one here.
Sm TGR inh = blocks Schistosoma mansoni thioredoxin glutathione reductase | purified TGR, DTNB reduction, TNB absorbance 405 nm | Q962Y6 | 3% of 360,000 active | Potency, µM (doses to about 114 µM), for the others: at the highest dose activity change, negative = inhibition, hits mostly inhibitors | AID 485364; also: potency is read from the fitted curve at half-maximal effect; nearly all actives have a fitted effect of over 60% in size
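First, TGR (20 nM dispensed) and NADPH were mixed with compound. Second, a 15 min room-temperature incubation followed. Third, further NADPH and then DTNB were added to start the reaction. Finally, TNB absorbance was monitored kinetically.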
Giardia FBPA inh = inhibitors of Giardia lamblia fructose-1,6-bisphosphate aldolase; A8B2U2; purified Giardia FBPA; Potency, µM (doses to about 59.6 µM), for inactives: at the highest dose activity, negative = inhibition, hits mostly inhibitors; 0.71% of 290,000 active; AID 2451; also: potency is read from the fitted curve at half-maximal effect; nearly all actives have a fitted effect of over 55% in size
Target sequence (A8B2U2 whole entry, looked up): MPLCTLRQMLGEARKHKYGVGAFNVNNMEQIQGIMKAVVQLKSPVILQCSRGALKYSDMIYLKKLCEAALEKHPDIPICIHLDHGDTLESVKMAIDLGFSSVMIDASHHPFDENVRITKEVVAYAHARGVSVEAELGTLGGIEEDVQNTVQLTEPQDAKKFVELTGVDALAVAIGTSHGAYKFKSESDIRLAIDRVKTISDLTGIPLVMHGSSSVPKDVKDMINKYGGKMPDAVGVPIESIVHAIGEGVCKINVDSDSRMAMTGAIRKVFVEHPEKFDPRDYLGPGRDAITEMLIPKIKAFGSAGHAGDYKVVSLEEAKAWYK
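Giardia FBPA (40 nM reagent) was preincubated 10 min at RT with compound (up to 57.5 uM final), then substrate plus GAPDH/TPI/NAD/arsenate coupling system with diaphorase/resazurin was added; resorufin fluorescence (525/598 nm) was read after 20 min.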
Pf growth 96h = inhibits malaria parasite growth, 96 h | 6.9% of 320,000 active | P. falciparum luciferase reporter growth, 96 h | Potency, µM (doses to about 28.7 µM), inactives show top-dose activity change, negative = inhibition, hits mostly inhibitors; also: potency is read from the fitted curve at half-maximal effect
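Cell-based qHTS: luciferase-tagged P. falciparum in erythrocytes (2% hematocrit, 0.05% parasitemia final) incubated with compounds for 96 hours, 37 C, 5% CO2; luciferase detection reagent then added and luminescence measured.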
Pf growth 48h = inhibits P. falciparum growth in the first generation, 48 h. Potency, µM (series often up to 28.7 µM), without a hit: at the top dose activity change, negative = inhibition, hits mostly inhibitors. P. falciparum luciferase growth in erythrocytes, 48 h. 5.9% of 310,000 active; also: potency is read from the fitted curve at half-maximal effect
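Parasite viability was followed by luminescence of a genomically integrated firefly luciferase. Cultures held 0.1% parasitemia at 2% hematocrit (final), incubated under 5% CO2 at 37 C.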
HCMV inh = inhibitors of human cytomegalovirus; HFF cells, HCMV-luciferase reporter, 72 h; active compounds read low; activity change, negative = inhibition, % at 57.5 µM; 4.5% of 410,000 active; AID 1259415; in the data active = activity change below about -60%; inconclusive = no clear call, values can overlap the other calls; inactive = above about -39%
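Compounds were evaluated in HFFs infected with an HCMV luciferase reporter virus (MOI 1 PFU/cell). Luciferase in lysates collected 72 h post infection served as the replication measure.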
* hit, by the source's call; ? = inconclusive; . = not tested or not shown; [ ] = another dose, or the depositor's remark. Unless noted, calls follow the shape of the dose curve; as a rule, active = well fitted curve in the direction sought with a large enough effect; inconclusive = small, poorly fitted or top-dose-only effect, or another doubt; inactive = no such curve, though single readings can be large; an effect the other way counts as inactive or inconclusive. % is scaled to controls: 0 for no effect and ±100 for the full control effect.

SMILES	Sm TGR inh	Giardia FBPA inh	Pf growth 96h	Pf growth 48h	HCMV inh
CCCSc1nc2sc3c(c2c(=O)n1Cc1ccccc1)CC(C)(CC)OC3 (centres undefined)	0%	.	.	.	-24
CN(C)c1ncnc2ccc(-c3cccc(NS(C)(=O)=O)c3)cc12	.	-5%	.	.	.
CC(C)c1ccc(-c2c(C#N)c(N)nc(SCC(=O)N3CCCCCC3)c2C#N)cc1	-14%	6%	5.2µM*	.	43
Cc1c(CCOC(=O)C23CC4CC(CC(C4)C2)C3)sc[n+]1Cc1ccccc1	-11%	1%	46%	3.3µM*	-12
Cc1ccc(C(CC(=O)c2ccc(Cl)cc2)C(=O)O)cc1 (centres undefined)	-3%	0%	11%	4%	-3
O=C(NCCNS(=O)(=O)c1ccccc1Cl)c1cc(OCC(F)(F)F)ccc1OCC(F)(F)F	8%	-3%	12µM*	?	19
Nc1ncn(-c2ncc(C(F)(F)F)cc2Cl)n1	7%	3%	?	23%	-19
O=C(NCC(c1ccco1)N1CCCC1)c1cn(Cc2ccccc2)nc1-c1ccccc1 (centres undefined)	-17%	.	9.3µM*	?	-20
CC(=O)Nc1cccc(C(=O)OCC(=O)Nc2ccc(Cl)cn2)c1	-5%	.	6%	49%	4
CCc1cccc(C)c1NC(=O)c1ccc(CN2CCc3ccccc3C2)cc1	1%	?	1.5µM*	4.7µM*	-11
O=C(COc1ccccc1Cc1ccccc1)Nc1cccc(S(=O)(=O)N2CCOCC2)c1	1%	.	4.1µM*	13µM*	-29
CN(C)c1ccc2c(-c3ccccc3)c3ccc(=[N+](C)C)cc-3oc2c1	.	28%	.	.	.
COc1ccc(S(=O)(=O)NCCc2sc(-c3ccccc3)nc2C)cc1OC	3%	.	.	.	-9
CC(=O)NC12CC3CC(C1)CC(C(=O)Nc1ccc(C)c(S(=O)(=O)N4CCCCCC4)c1)(C3)C2	.	.	.	.	-10
O=C(CC(=O)NCc1ccc(Cl)cc1)NCc1ccccc1	-14%	2%	-8%	1%	-13
CCOC(=O)N1CCC(NC(=O)CSc2cc(=O)n(C)c3ccccc23)CC1	2%	0%	13µM*	-6%	-17
O=C(Nc1cc(S(=O)(=O)N2CCCCC2)ccc1N1CCOCC1)c1ccc(C(F)(F)F)cc1	0%	.	13µM*	9.3µM*	-25
CNC(=O)c1c(O)c2cccc3c2n(c1=O)CCC3	0%	5%	89%	22%	-98*
O=C(c1ccccc1)N(C(=O)c1ccccc1)c1ncnc2c1C(c1ccccc1)c1c(ccc3ccccc13)O2 (centres undefined)	-2%	.	27%	?	-5
COc1ccc(N2CCN(Cc3nc4c(c(=O)[nH]c(=O)n4C)n3CC(C)C)CC2)cc1	-10%	.	.	.	19
COc1ccccc1NC(=O)C1CCCN(S(=O)(=O)c2ccccc2)C1 (centres undefined)	4%	0%	?	23%	6
CCC(=O)NC(c1cccs1)c1cc([N+](=O)[O-])c2cccnc2c1OC (centres undefined)	40µM*	.	2%	-7%	-87*
COc1cc(CC(=O)OCC(=O)N(C)C2CCCCC2)cc(OC)c1OC	.	.	.	.	-29
Cc1ccc(C(=O)C[n+]2cccc(C(N)=O)c2)cc1	6%	-6%	18%	15%	-1
COc1cccc(C(=O)NNc2c3ccccc3nc3ccccc23)c1	-22%	-5%	12µM*	?	?
SMILES	Sm TGR inh	Giardia FBPA inh	Pf growth 96h	Pf growth 48h	HCMV inh
c1ccc(COc2cncc(-c3cccnc3)c2)cc1	-8%	.	?	10µM*	-13
O=C(NCCCc1ccccc1)c1nn(-c2ccccc2F)nc1CO	2%	.	.	.	-61*
O=C(CCC1COc2ccccc2O1)NCc1ccccc1 (centres undefined)	4%	0%	3.7µM*	.	-2
FC(F)(F)c1cccc(N2CCN(c3ncnc4c3nc3n4CCCC3)CC2)c1	4%	.	.	.	-73*
CCN(CC(=O)Nc1cc(S(=O)(=O)N2CCOCC2)ccc1Cl)Cc1ccccc1	3%	.	12µM*	12µM*	-30
Cc1cc(N2CCOCC2)ccc1/C=C1\NC(=O)N(CC(=O)Nc2ccccc2C)C1=O	2%	3%	.	29%	19
Oc1cc(Cc2ccccc2)cnc1CN1CCCCC1	?	-25%	-25%	0.93µM*	-3
CCCNC(=O)c1ccc(N2CCC3(CC2)CC(c2cccc(Br)c2)=NO3)c(NC(=O)c2ccccc2)c1	7%	.	12µM*	9.3µM*	-15
CCN1C(C)=C(C(=O)OC)C(c2ccccc2)N2C(=O)[C@](O)(C(=O)OC)CC(C(C)=O)=C12 (some centres undefined)	.	1%[12.9 µM]	.	.	.

Assay outcomes deposited in PubChem by National Center for Advancing Translational Sciences (NCATS).
